Results taken from PubChem BioAssay (Tox21).
Values joined by “and” are separate entries in the source; they are usually repeats but may differ in a detail not shown here. Identical values can stand only once. Records with an inconclusive call do not appear. A call without a number means that no potency is given here. Active and inactive are the calls of the source. Unless noted, calls follow the shape of the full dose curve.

molecular target: Nuclear receptor ROR-gamma (Homo sapiens) (UniProt P51449); assay: qHTS assay to identify small molecule antagonists of the retinoid-related orphan receptor gamma (ROR-gamma) signaling pathway (AID 1159521; active = well fitted inhibition curve with a large enough effect in the repeat runs; also: nearly all actives have a fitted effect of over 50% in size; also: potency is read from the fitted curve at half-maximal effect); settings: Tet-on RORgamma CHO cells, RORE-luciferase, 16 h; series mostly up to 92.4 µM
Summary of the method: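 Tet-on ROR-gamma CHO cells with ROR response element-luciferase reporter; compounds added 2 hr before 1 uM doxycycline induction, then 16 hr at 37 C. Antagonism scored as decreased ONE-Glo luminescence.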

Structure (SMILES) | Potency
CC(C)CC(=O)CC(C)CC(C)C (stereo unspecified) | inactive
O=C(O)CCCCCCCCC(=O)O | inactive
CN(C)c1ccc(O)c2c1C[C@H]1C[C@H]3[C@H](N(C)C)C(=O)C(C(N)=O)=C(O)[C@@]3(O)C(=O)C1=C2O | 21.7 µM (active) and 26.6 µM (active)
NC(=S)NNC(N)=S | inactive
c1ccc(Oc2ccccc2)cc1 | inactive
CCCCCCCCCCN | inactive
O=[N+]([O-])c1ccc2nc[nH]c2c1 | inactive
C[Si]1(C)O[Si](C)(C)O[Si](C)(C)O[Si](C)(C)O1 | inactive
CC(C)c1cccc(C(C)C)c1 | inactive
O=C1c2ccccc2CCc2ccccc21 | inactive
CC(C)=CCl | inactive
C=CC[N+](C)(C)CC=C | inactive
COc1ccc([N+](=O)[O-])cc1N | inactive
O=C(O)c1ccc(C(=O)O)c(C(=O)O)c1 | inactive
NCCCCCCN | inactive
NCCNCCN | inactive
CCCCCC(=O)O | inactive
CC(C)(C)c1cc(Cc2cc(C(C)(C)C)c(O)c(C(C)(C)C)c2)cc(C(C)(C)C)c1O | inactive
COC(=O)CCCC(=O)OC | inactive

Structure (SMILES) | Potency
CN(C)c1ccc(Cc2ccc(N(C)C)cc2)cc1 | inactive
CC(C)OP(=O)(CP(=O)(OC(C)C)OC(C)C)OC(C)C | inactive
COC(=O)c1cccnc1 | inactive
CCOC(=O)n1ccn(C)c1=S | inactive
Cc1ccc(S(=O)(=O)N=C=O)cc1 | inactive
CC(CCl)OP(=O)(OC(C)CCl)OC(C)CCl (stereo unspecified) | inactive
CC(C)CCCCCCCOC(=O)CCCCC(=O)OCCCCCCCC(C)C | inactive
CC(=O)c1ccc(O)cc1 | inactive
C=C(C)CNCC | inactive
CCCCC(C=O)CC (stereo unspecified) | inactive
C=C(C)C(=O)OCC(C)C | inactive
CCNc1ccccc1 | inactive
O=C(O)/C=C/C(=O)O | inactive
CC(=O)OCc1ccco1 | inactive
O=C(O)c1cc2ccccc2cc1O | inactive
CCNc1cccc(C)c1 | inactive
COc1ccc(OC)cc1 | inactive
N#Cc1ccccc1 | inactive

test system: not listed separately; assay: qHTS assay to identify small molecule agonists of the AP-1 signaling pathway - cell viability counter screen (AID 1159525); settings: ME-180 AP-1-bla cells viability, ATP luminescence, 5 h; series mostly up to 76.8 µM; also: nearly all actives have a fitted effect of over 55% in size
Summary of the method: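 Same-well cytotoxicity counter screen of the Tox21 10K library in ME-180 cells. The readout is ATP-dependent luminescence after 5 h compound treatment. Data are normalised to DMSO and tetra n-octyl ammonium bromide controls.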

Structure (SMILES) | outcome
CC(C)CC(=O)CC(C)CC(C)C (stereo unspecified) | inactive
O=C(O)CCCCCCCCC(=O)O | inactive
CN(C)c1ccc(O)c2c1C[C@H]1C[C@H]3[C@H](N(C)C)C(=O)C(C(N)=O)=C(O)[C@@]3(O)C(=O)C1=C2O | inactive
NC(=S)NNC(N)=S | inactive
c1ccc(Oc2ccccc2)cc1 | inactive
CCCCCCCCCCN | inactive
O=[N+]([O-])c1ccc2nc[nH]c2c1 | inactive
C[Si]1(C)O[Si](C)(C)O[Si](C)(C)O[Si](C)(C)O1 | inactive
CC(C)c1cccc(C(C)C)c1 | inactive
O=C1c2ccccc2CCc2ccccc21 | inactive
CC(C)=CCl | inactive
C=CC[N+](C)(C)CC=C | inactive
COc1ccc([N+](=O)[O-])cc1N | inactive
O=C(O)c1ccc(C(=O)O)c(C(=O)O)c1 | inactive
NCCCCCCN | inactive
NCCNCCN | inactive
CCCCCC(=O)O | inactive
CC(C)(C)c1cc(Cc2cc(C(C)(C)C)c(O)c(C(C)(C)C)c2)cc(C(C)(C)C)c1O | inactive
COC(=O)CCCC(=O)OC | inactive

Structure (SMILES) | outcome
CN(C)c1ccc(Cc2ccc(N(C)C)cc2)cc1 | inactive
CC(C)OP(=O)(CP(=O)(OC(C)C)OC(C)C)OC(C)C | inactive
COC(=O)c1cccnc1 | inactive
CCOC(=O)n1ccn(C)c1=S | inactive
Cc1ccc(S(=O)(=O)N=C=O)cc1 | inactive
CC(CCl)OP(=O)(OC(C)CCl)OC(C)CCl (stereo unspecified) | inactive
CC(C)CCCCCCCOC(=O)CCCCC(=O)OCCCCCCCC(C)C | inactive
CC(=O)c1ccc(O)cc1 | inactive
C=C(C)CNCC | inactive
CCCCC(C=O)CC (stereo unspecified) | inactive
C=C(C)C(=O)OCC(C)C | inactive
CCNc1ccccc1 | inactive
O=C(O)/C=C/C(=O)O | inactive
CC(=O)OCc1ccco1 | inactive
O=C(O)c1cc2ccccc2cc1O | inactive
CCNc1cccc(C)c1 | inactive
COc1ccc(OC)cc1 | inactive
N#Cc1ccccc1 | inactive

test system: not listed separately; assay: qHTS assay to identify small molecule agonists of the AP-1 signaling pathway (AID 1159526); settings: ME-180 (cervical carcinoma) AP-1-bla reporter, beta-lactamase FRET ratio, 5 h; series mostly up to 76.8 µM; also: potency is read from the fitted curve at half-maximal effect

Structure (SMILES) | Potency
CC(C)CC(=O)CC(C)CC(C)C (stereo unspecified) | inactive
O=C(O)CCCCCCCCC(=O)O | inactive
CN(C)c1ccc(O)c2c1C[C@H]1C[C@H]3[C@H](N(C)C)C(=O)C(C(N)=O)=C(O)[C@@]3(O)C(=O)C1=C2O | inactive
NC(=S)NNC(N)=S | inactive
c1ccc(Oc2ccccc2)cc1 | inactive
CCCCCCCCCCN | inactive
O=[N+]([O-])c1ccc2nc[nH]c2c1 | inactive
C[Si]1(C)O[Si](C)(C)O[Si](C)(C)O[Si](C)(C)O1 | inactive
CC(C)c1cccc(C(C)C)c1 | inactive
O=C1c2ccccc2CCc2ccccc21 | 35.4 µM (active) and 23.9 µM (active)
CC(C)=CCl | inactive
C=CC[N+](C)(C)CC=C | inactive
COc1ccc([N+](=O)[O-])cc1N | inactive
O=C(O)c1ccc(C(=O)O)c(C(=O)O)c1 | inactive
NCCCCCCN | inactive
NCCNCCN | inactive
CCCCCC(=O)O | inactive
CC(C)(C)c1cc(Cc2cc(C(C)(C)C)c(O)c(C(C)(C)C)c2)cc(C(C)(C)C)c1O | inactive
COC(=O)CCCC(=O)OC | inactive

Structure (SMILES) | Potency
CN(C)c1ccc(Cc2ccc(N(C)C)cc2)cc1 | inactive
CC(C)OP(=O)(CP(=O)(OC(C)C)OC(C)C)OC(C)C | inactive
COC(=O)c1cccnc1 | inactive
CCOC(=O)n1ccn(C)c1=S | inactive
Cc1ccc(S(=O)(=O)N=C=O)cc1 | inactive
CC(CCl)OP(=O)(OC(C)CCl)OC(C)CCl (stereo unspecified) | inactive
CC(C)CCCCCCCOC(=O)CCCCC(=O)OCCCCCCCC(C)C | inactive
CC(=O)c1ccc(O)cc1 | inactive
C=C(C)CNCC | inactive
CCCCC(C=O)CC (stereo unspecified) | inactive
C=C(C)C(=O)OCC(C)C | inactive
CCNc1ccccc1 | inactive
O=C(O)/C=C/C(=O)O | inactive
CC(=O)OCc1ccco1 | inactive
O=C(O)c1cc2ccccc2cc1O | inactive
CCNc1cccc(C)c1 | inactive
COc1ccc(OC)cc1 | inactive
N#Cc1ccccc1 | inactive
